From PubChem BioAssay
nsP2pro primary – inhibitors of chikungunya virus nsP2 protease. Q8JUX6. FRET peptide cleavage, nsP2pro, fluorescence 1 h. Potency, µM (titrated, usually from 24.9 µM), usual class: inhibitors. 31,000 tested, 1.1% active. AID 1964107; note: nearly all actives have a fitted effect of over 60% in size
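Enzyme 150 nM, substrate 2.5 uM (both final); Tris-HCl 10 mM pH 8.0 + 0.01% Tween 20; cpd up to 25 uM, 7 pts; 15 min preinc., 1 h RT; fluorescence ex 525/em 598.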
CHIKV nsP2 cell – inhibits CHIKV nsP2 protease in cells; AID 1964100; cell-based CHIKV nsP2 protease reporter assay; 450 tested, 10% active; Potency, µM (series often up to 51.1 µM), most hits filed as inhibitors; shares compounds with nsP2pro primary; note: nearly all actives have a fitted effect of over 70% in size
Target sequence (Q8JUX6 220-798 limits assumed): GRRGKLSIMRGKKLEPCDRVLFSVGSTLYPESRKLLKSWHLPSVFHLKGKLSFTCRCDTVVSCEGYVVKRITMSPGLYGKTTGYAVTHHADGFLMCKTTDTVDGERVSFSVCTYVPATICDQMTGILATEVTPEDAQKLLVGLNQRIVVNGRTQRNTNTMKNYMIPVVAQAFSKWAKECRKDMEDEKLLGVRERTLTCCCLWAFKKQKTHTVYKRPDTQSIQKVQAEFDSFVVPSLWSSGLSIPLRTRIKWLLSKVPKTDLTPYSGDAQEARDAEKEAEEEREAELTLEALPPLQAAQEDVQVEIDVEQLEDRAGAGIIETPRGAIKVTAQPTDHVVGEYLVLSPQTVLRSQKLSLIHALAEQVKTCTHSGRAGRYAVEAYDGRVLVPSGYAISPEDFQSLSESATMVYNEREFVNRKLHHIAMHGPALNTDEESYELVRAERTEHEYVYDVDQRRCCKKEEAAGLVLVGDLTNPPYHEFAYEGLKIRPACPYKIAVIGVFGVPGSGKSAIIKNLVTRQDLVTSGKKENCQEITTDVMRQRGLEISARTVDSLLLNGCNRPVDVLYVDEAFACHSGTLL
CHIKV NSP2 FL – inhibits full-length CHIKV NSP2 enzyme; shares compounds with nsP2pro primary; Full-length CHIKV NSP2 protease enzymatic counterscreen; Potency, µM (top dose mostly 50.7 µM), usual class: inhibitors; 410 tested, 39% active; AID 1964101; note: nearly all actives have a fitted effect of over 65% in size
Furin counterscr – inhibits human furin in a CHIKV nsP2 protease selectivity counterscreen; shares compounds with nsP2pro primary; Recombinant human furin enzymatic counterscreen, fluorogenic substrate; Potency, µM (titrated, usually from 50.6 µM), most hits filed as inhibitors; 410 tested, 6% active
NS23 peptide cs – nsP2pro inhibition on native NS2/3 peptide substrate; shares compounds with nsP2pro primary; Purified CHIKV nsP2 protease, endogenous NS2/3 peptide cleavage; Potency, µM (doses to about 51 µM), actives largely listed as inhibitors; 410 tested, 34% active; AID 1964103; note: nearly all actives have a fitted effect of over 55% in size
Papain counter – papain protease inhibition, counterscreen for nsP2pro inhibitors; shares compounds with nsP2pro primary; purified papain protease activity, enzymatic inhibition; Potency, µM (doses to about 51 µM), usual class: inhibitors; 410 tested, 5% active
nsP2pro confirm – CHIKV nsP2 protease inhibition, confirmatory qHTS. Potency, µM (series often up to 25.5 µM), usual class: inhibitors. 410 tested, 43% active. shares compounds with nsP2pro primary. CHIKV nsP2 protease enzymatic activity, qHTS; note: nearly all actives have a fitted effect of over 75% in size
HCV NS3 4A cs – selectivity counter-screen for CHIKV nsP2 protease inhibitors: HCV NS3/4A; HCV NS3/4A protease biochemical counterscreen; AID 1964106; 410 tested, 20% active; Potency, µM (top dose mostly 50.9 µM), most hits filed as inhibitors; shares compounds with nsP2pro primary; note: nearly all actives have a fitted effect of over 55% in size
Each line names hits and unclear results; the compound was inactive in the other large screens (follow-up assays come after a bar, where shown). This excerpt belongs to a sample that is enriched for hits. Calls come from the whole dose curve.

OC(CN1CCN(c2cccc(Cl)c2)CC1)C(c1ccccc1)c1ccccc1 (stereo unspecified)	none
C=C1C(=O)O[C@@H]2C3C(=C(C)[C@@H](O)[C@@H](OC(=O)/C(=C/C)COC(C)=O)[C@@H]12)C(=O)[C@H]1O[C@@]31C (stereo partly specified)	nsP2pro primary 2.16µM | CHIKV nsP2 cell inconclusive | CHIKV NSP2 FL 7.11µM | Furin counterscr inactive | NS23 peptide cs 3.18µM | Papain counter inactive | nsP2pro confirm 2.19µM | HCV NS3 4A cs inactive
O=C(NC1CCN(c2cc(N3CCOCC3)cnn2)C1)C1CC1 (stereo unspecified)	none
CN1CCC(c2c[nH]c3ccc(NC(=O)c4ccc(F)cc4)cc23)CC1	none
Cc1cc(C)nc(NC(=S)N2CCN(Cc3cccc4ccccc34)CC2)c1	none
[O-][n+]1ccccc1SSc1cccc[n+]1[O-]	nsP2pro primary 2.71µM | CHIKV nsP2 cell inconclusive | CHIKV NSP2 FL 8.19µM | Furin counterscr inactive | NS23 peptide cs 9.19µM | Papain counter inactive | nsP2pro confirm 1.59µM | HCV NS3 4A cs inactive
O=C(O)c1ccc(N2C(=O)/C(=C/c3ccc(-c4ccc([N+](=O)[O-])cc4)o3)C=C2c2ccccc2)cc1	nsP2pro primary 7.9µM | CHIKV nsP2 cell inactive | CHIKV NSP2 FL inconclusive | Furin counterscr inactive | NS23 peptide cs inactive | Papain counter 18µM | nsP2pro confirm inactive | HCV NS3 4A cs inactive
COc1ccc(C[C@H](C)NC[C@@H](O)c2ccc(O)c(NC=O)c2)cc1	none
CC(C)(C)OC(=O)N1CCN(c2ccc(NCc3ncc(-c4ccc(C#N)cc4)o3)cc2)CC1	none
COc1ccc(-c2nc3ccccc3c(=O)n2Cc2ccccc2)cc1CNc1ccc(NC(C)=O)cc1	none
CC/C=C\C(O)C(O)C1=C(C)C(=O)C2(O1)C(=O)NC(OC)(C(=O)c1ccccc1)C2O (stereo unspecified)	none
NCCc1noc(-c2ccccc2)n1	none
CC1(C)C(=O)C(C)(C)c2cc(C(=O)Nc3ccc(C(=O)O)cc3)ccc21	none
CCOC(=O)N1CCN(C(=O)Cn2sc3nc(C)cc(C)c3c2=O)CC1	nsP2pro primary 3.94µM | CHIKV nsP2 cell inactive | CHIKV NSP2 FL inconclusive | Furin counterscr inactive | NS23 peptide cs 20.6µM | Papain counter inactive | nsP2pro confirm 4µM | HCV NS3 4A cs inactive
Cc1c(P(=S)(c2ccccc2)c2ccccc2)c2ccccc2n1C(=O)NCc1ccccc1	none
COc1ccc(S(=O)(=O)c2cc3cc(OC)ccc3oc2=O)cc1	none
NS(=O)(=O)c1ccc(NC(=O)Nc2ccc(F)cc2)cc1	none
CC(CCc1ccc(O)cc1)NCCc1ccc(O)c(O)c1 (stereo unspecified)	none
COc1ccc(-c2csc(N3CCC(C(N)=O)CC3)n2)cc1OC	none
Cc1cc(N[S+](=O)([O-])c2ccc(NC(=O)Cc3nc4ccc(Cl)cc4[nH]3)cc2)no1	none
Cc1ccc(-c2cc3n(n2)CCCN(C(=O)CCN2C(=O)NC(C)(C)C2=O)C3)cc1C	none
Cc1cc(=O)oc2cc(SC3=NS(=O)(=O)c4ccccc43)ccc12	none
CC(C)(C)CNc1ncnc2ccc(-c3ccc(C(=O)O)o3)cc12	none
O=C(NCC(F)(F)F)c1cc(C2CCN(C(=O)c3cc(-c4ccco4)[nH]n3)CC2)[nH]n1	nsP2pro primary 1.1µM | CHIKV nsP2 cell inactive
O=c1ccc2ccc(OCCCCN3CCN(c4cccc5sccc45)CC3)cc2[nH]1	none
CC(C)(C)OC(=O)N1CCN(c2ccc(NCc3cnc(-c4ccc(C#N)cc4)s3)cc2)CC1	none
Cc1ccc(C(=O)NCCCCCC(=O)Nc2ccccc2N)cc1	none
O=C(Nc1ccc2ccccc2c1)Nc1nnc(-c2ccncc2)s1	none
CCCCNC(=O)CN1CCN(c2ccc(NC(=O)c3ccc(OC)cc3)cc2C(=O)O)CC1	nsP2pro primary 4.5µM | CHIKV nsP2 cell inconclusive | CHIKV NSP2 FL 4.1µM | Furin counterscr inconclusive | NS23 peptide cs 7.3µM | Papain counter inactive | nsP2pro confirm 6.3µM | HCV NS3 4A cs 1.8µM
N#Cc1ccc(-c2ccc(CNc3ccc(N4CCC(C#N)CC4)cc3)o2)cc1	nsP2pro primary 10µM | CHIKV nsP2 cell inconclusive | CHIKV NSP2 FL inconclusive | Furin counterscr inactive | NS23 peptide cs inconclusive | Papain counter inactive | nsP2pro confirm inconclusive | HCV NS3 4A cs 2.6µM
O=C(c1ccc2ccccc2n1)N1CCC(n2cc(-c3nc(-c4ccccc4)no3)nn2)C1 (stereo unspecified)	none
C=C(C)CNc1ccc(C(C)C(=O)O)cc1 (stereo unspecified)	nsP2pro primary 8.8µM | CHIKV nsP2 cell inactive | CHIKV NSP2 FL inactive | Furin counterscr inactive | NS23 peptide cs inactive | Papain counter inactive | nsP2pro confirm inactive | HCV NS3 4A cs inactive
Cc1noc(-c2ccc(-c3ccc(CC(=O)O)cc3)cc2)c1NC(=O)O[C@H](C)c1ccccc1Cl	none
CO/N=C(/C(=O)N[C@@H]1C(=O)N2C(C(=O)OCOC(=O)C(C)(C)C)=C(C)CS[C@H]12)c1csc(N)n1	none
Cn1cc(C(=O)N2CCc3[nH]cnc3C2C2CCN(C(=O)C3CCOCC3)CC2)cn1 (stereo unspecified)	nsP2pro primary inconclusive | CHIKV nsP2 cell inactive | CHIKV NSP2 FL 6.5µM | Furin counterscr inactive | NS23 peptide cs inconclusive | Papain counter inactive | nsP2pro confirm inconclusive | HCV NS3 4A cs 9.2µM
O=C(c1cnccn1)N1C[C@@H]2OCC(=O)N(CC3CCCCC3)[C@@H]2C1	none
Cc1ccc(OCCn2c(CCNC(=O)c3ccc(Br)o3)nc3ccccc32)cc1	none
C=C1C(=O)O[C@@H]2/C=C(/C)[C@@H](OC(C)=O)C/C=C(\C)C[C@@H](OC(=O)/C(=C/CO)CO)[C@@H]12	none
C=C1/C(=C/C=C2\CCC[C@]3(C)[C@@H]([C@H](C)CCCC(C)(C)O)CC[C@@H]23)C[C@@H](O)[C@@H](OCCCO)[C@@H]1O	none
